Reference: PubChem BioAssay (NCATS)
Where “and” joins values, the source holds several entries; their conditions need not be identical. Equal entries are not always repeated. A number with no mark means an inactive call. Inconclusive results are not listed. Entries that show only a call come without a potency. Calls of active or inactive are those of the source. Unless noted, the call rests on the fitted dose curve; in most records, active means well fitted curve in the direction sought with a large enough effect; inconclusive means small, poorly fitted or top-dose-only effect, or another doubt; inactive means no such curve, though single readings can be large; an effect the other way counts as inactive or inconclusive.

Columns and labels:
[1] = biological target: Beta-2 adrenergic receptor (Homo sapiens) (UniProt P07550); assay: qHTS validation assay of beta-arrestin-biased ligands of beta2-adrenergic receptor (AID 485366)
Method in brief: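 Luminescence from a tTA-responsive luciferase, induced when recombinant beta-arrestin is recruited to recombinant beta2-AR, served as the agonism signal. Cells were exposed to compound for 18 hr at 37 degrees C; titrations spanned up to 46 microM.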

[2] = Quantitative high throughput screen for delayed death inhibitors of the malarial parasite plastid, 96 hour incubation (AID 488745); further: nearly all actives have a fitted effect of over 70% in size; further: potency means the concentration at half of the fitted maximal effect
Method in brief: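 Infected erythrocytes were added to compound in Albumax-supplemented RPMI 1640 at 0.1% parasitemia and 2% hematocrit (final), incubated 96 h at 37 C under 5% CO2, then luciferase reagent was added and luminescence measured.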

[3] = Quantitative high throughput screen for delayed death inhibitors of the malarial parasite plastid, 48 hour incubation (AID 488752); further: nearly all actives have a fitted effect of over 65% in size; further: potency means the concentration at half of the fitted maximal effect
Method in brief: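 Readout is firefly luciferase luminescence from a reporter integrated into the parasite genome, with lower signal taken as inhibited growth. Infected red cells (0.1% parasitemia, 2% hematocrit final) are cultured with compound for one 48 h cycle at 37 C.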

[4] = biological target: Thioredoxin reductase 1, cytoplasmic (Rattus norvegicus) (UniProt O89049); assay: qHTS Assay for Substrates of Mammalian Selenoprotein Thioredoxin Reductase 1 (TrxR1) (AID 488772);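 further: NADPH fluorescence in the first read after selenite addition and not the 8 min delta; series mostly up to about 57 µM; a drop in NADPH fluorescence below the no-compound background marks a TrxR1 substrate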
Method in brief: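 Quantitative HTS in Tris-HCl buffer at pH 7.5 with EDTA and Tween-20, using rat TrxR1, 400 uM NADPH and 400 uM selenite (final). A fall in initial NADPH fluorescence relative to background marked substrate behaviour.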

[5] = biological target: Thioredoxin reductase 1, cytoplasmic (Rattus norvegicus) (UniProt O89049); assay: qHTS Assay for Inhibitors of Mammalian Selenoprotein Thioredoxin Reductase 1 (TrxR1) (AID 488773); conditions: Potency: inhibition;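 further: drop in NADPH fluorescence over an 8 min run after selenite addition; series mostly up to about 57 µM; nearly all actives have a fitted effect of over 40% in size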
Method in brief: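 Steps: enzyme (90 nM) plus NADPH (400 uM final), 5 min at ~22 deg C; compound added, 15 min; selenite (400 uM final) added; fluorescence followed for 8 min. Concentration-response curves derived from the normalized delta values.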

[6] = biological target: Flap endonuclease 1 (Homo sapiens) (UniProt P39748); assay: qHTS Validation Assay for the Inhibitors of Human Flap endonuclease 1 (FEN1) (AID 488816); further: potency means the concentration at half of the fitted maximal effect
Method in brief: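 FEN1, dispensed as a 10 nM reagent, was preincubated with pin-transferred compounds for 15 min at room temperature before substrate was added (50 nM final). Plates were read at 0 and 15 min, and a four-parameter Hill equation was fitted to the concentration-response data.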

[7] = biological target: M-phase phosphoprotein 8 (Homo sapiens) (UniProt Q99549); assay: qHTS Validation Assay for Inhibitors for MPP8 Chromodomain Interactions with Methylated Histone Tails (AID 488949); further: nearly all actives have a fitted effect of over 55% in size; further: potency means the concentration at half of the fitted maximal effect
Method in brief: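 MPP8 (50 nM) was preincubated with biotinylated H3(1-18)K9me3 peptide (50 nM) in PBS pH 7.4, 0.01% Tween-20 for 30 min at room temperature, then with compounds for 30 min; binding was detected by AlphaScreen.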

[8] = biological target: Methanococcus maripaludis chaperonin (MmCpn) (UniProt Q6LX38); assay: High-Throughput Screening for Modulators of Cytosolic Chaperonin Activity: MmCpn Primary Screen (AID 488978);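 further: 50 nM MmCpn enzyme hydrolysing 30 µM ATP at 37 °C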
Method in brief: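 MmCpn (50 nM final) was preincubated with compound 5 min at RT, then 30 uM ATP (final) was added and the reaction ran 10 min at 37C. ADP produced was detected by Transcreener HTRF (ex 320 nm; em 590/665 nm).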

[9] = biological target: Transient receptor potential cation channel subfamily V member 1 (Homo sapiens) (UniProt Q8NER1); assay: HTS Assay for Compounds that Act as Enhancers of the Vanilloid Receptor 1 (AID 488979)
Method in brief: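 TRPV1-expressing cells loaded with Fluo-8 calcium dye; compounds added and calcium influx read kinetically for 3 min (agonist phase), then capsaicin at EC20 added and read 2 min more for enhancement. Fluorescence ex 480/em 520 nm.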

[10] = biological target: Thyrotropin receptor (Homo sapiens) (UniProt P16473); assay: qHTS Assay for Antagonists of the Thyroid Stimulating Hormone Receptor (AID 488980); further: series mostly up to about 58 µM
Method in brief: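 HEK293 cells transfected with human TSHR, suspended in HEPES-buffered HBSS with 70 uM RO 20-1724, were treated with compounds plus TSH at EC80 (4 nM final). cAMP was measured by competitive HTRF (cryptate anti-cAMP antibody, cAMP-d2 acceptor).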

[11] = biological target: D(1A) dopamine receptor (Homo sapiens) (UniProt P21728); assay: HTS Assay for Allosteric Agonists of the Human D1 Dopamine Receptor: Primary Screen for Agonists (AID 488981)
Method in brief: (§1)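 Tetracycline-induced HEK293 T-REx cells force-coupled to calcium signalling were incubated overnight at 30 C and dye-loaded at room temperature. Calcium flux over 180 s after compound addition flagged agonists; a further 180 s read after EC20 dopamine flagged potentiators.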

[12] = biological target: D(1A) dopamine receptor (Homo sapiens) (UniProt P21728); assay: HTS Assay for Allosteric Agonists of the Human D1 Dopamine Receptor: Primary Screen for Potentiators (AID 488982)
Method in brief: as §1

[13] = biological target: D(1A) dopamine receptor (Homo sapiens) (UniProt P21728); assay: HTS Assay for Allosteric Agonists of the Human D1 Dopamine Receptor: Primary Screen for Antagonists (AID 488983);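 further: calcium flux response to an EC80 dopamine challenge measured with no-wash dye; nearly all actives have a fitted effect of over 65% in size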; further: potency means the concentration at half of the fitted maximal effect
Method in brief: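 Cells are induced with tetracycline and incubated overnight at 30 C, then loaded with calcium dye for 30 to 90 minutes at room temperature. Compound addition is followed by a 180 s read, then an EC80 dopamine addition and another 180 s read.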

[14] = Validation screen for small molecules that induce genotoxicity in human embryonic kidney (HEK293T) cells expressing luciferase-tagged ELG1 (AID 493106)
Method in brief: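 Luminescence from an ELG1-luciferase fusion serves as the read-out, rising when genetic stress elevates ELG1 protein. HEK293T reporter cells (2,000 per well) received 23 nL compound, incubated 16 hr at 37 °C, then ONE-Glo for 30 min at room temperature.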

[15] = biological target: ATPase family AAA domain-containing protein 5 (Homo sapiens) (UniProt Q96QE3); assay: Validation screen for small molecules that inhibit ELG1-dependent DNA repair in human embryonic kidney (HEK293T) cells expressing luciferase-tagged ELG1 (AID 493107);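 further: cells co-treated with the DNA-damaging agent 5-fluorouridine alongside compound; series mostly up to about 46 µM; inhibitors lower the ELG1-luciferase luminescence signal; nearly all actives have a fitted effect of over 70% in size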
Method in brief: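 Luminescence from ONE-Glo, developed 30 min at room temperature, served as read-out of ELG1-luciferase levels. Beforehand, reporter HEK293T cells received 5-fluorouridine plus test compound for 16 hr at 37 °C.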

[16] = biological target: Thyrotropin-releasing hormone receptor (Homo sapiens) (UniProt P34981); assay: qHTS for Small Molecule Agonists and Allosteric Enhancers of Human TRH Receptor: Validation Screen for Agonists (AID 493127;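 active means calcium activation more than 3 SD above the typical response in the agonist read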;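 further: intracellular calcium rise by fluo-8 fluorescence before TRH EC20 addition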); conditions: TRH receptor agonist cell assay; at 2 µM; active compounds read high
Method in brief: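 Cells 2000/well, 10% FCS, 18 h 33.5C/5% CO2 → fluo-8 Ca dye, RT 30 min–1.5 h → FDSS baseline 10 × 1 s → compound added → 230 cycles (1 s/cycle) agonist mode. TRH controls.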

[17] = biological target: Chromobox protein homolog 1 (Homo sapiens) (UniProt P83916); assay: qHTS Validation Assay for Inhibitors of HP1-beta Chromodomain Interactions with Methylated Histone Tails (AID 488953); further: nearly all actives have a fitted effect of over 50% in size; further: potency means the concentration at half of the fitted maximal effect
Method in brief: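 50 nM HP1-beta + 50 nM biotin-H3(1-18)K9me3, PBS pH 7.4, 0.01% Tween-20, 30 min RT; compound added, 30 min RT; AlphaScreen beads 10 ug/mL final, 30 min dark; luminescence read.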

ATPase family AAA domain-containing protein 5 (Homo sapiens), sequence (Q96QE3 whole entry, looked up, the tested form may be a part): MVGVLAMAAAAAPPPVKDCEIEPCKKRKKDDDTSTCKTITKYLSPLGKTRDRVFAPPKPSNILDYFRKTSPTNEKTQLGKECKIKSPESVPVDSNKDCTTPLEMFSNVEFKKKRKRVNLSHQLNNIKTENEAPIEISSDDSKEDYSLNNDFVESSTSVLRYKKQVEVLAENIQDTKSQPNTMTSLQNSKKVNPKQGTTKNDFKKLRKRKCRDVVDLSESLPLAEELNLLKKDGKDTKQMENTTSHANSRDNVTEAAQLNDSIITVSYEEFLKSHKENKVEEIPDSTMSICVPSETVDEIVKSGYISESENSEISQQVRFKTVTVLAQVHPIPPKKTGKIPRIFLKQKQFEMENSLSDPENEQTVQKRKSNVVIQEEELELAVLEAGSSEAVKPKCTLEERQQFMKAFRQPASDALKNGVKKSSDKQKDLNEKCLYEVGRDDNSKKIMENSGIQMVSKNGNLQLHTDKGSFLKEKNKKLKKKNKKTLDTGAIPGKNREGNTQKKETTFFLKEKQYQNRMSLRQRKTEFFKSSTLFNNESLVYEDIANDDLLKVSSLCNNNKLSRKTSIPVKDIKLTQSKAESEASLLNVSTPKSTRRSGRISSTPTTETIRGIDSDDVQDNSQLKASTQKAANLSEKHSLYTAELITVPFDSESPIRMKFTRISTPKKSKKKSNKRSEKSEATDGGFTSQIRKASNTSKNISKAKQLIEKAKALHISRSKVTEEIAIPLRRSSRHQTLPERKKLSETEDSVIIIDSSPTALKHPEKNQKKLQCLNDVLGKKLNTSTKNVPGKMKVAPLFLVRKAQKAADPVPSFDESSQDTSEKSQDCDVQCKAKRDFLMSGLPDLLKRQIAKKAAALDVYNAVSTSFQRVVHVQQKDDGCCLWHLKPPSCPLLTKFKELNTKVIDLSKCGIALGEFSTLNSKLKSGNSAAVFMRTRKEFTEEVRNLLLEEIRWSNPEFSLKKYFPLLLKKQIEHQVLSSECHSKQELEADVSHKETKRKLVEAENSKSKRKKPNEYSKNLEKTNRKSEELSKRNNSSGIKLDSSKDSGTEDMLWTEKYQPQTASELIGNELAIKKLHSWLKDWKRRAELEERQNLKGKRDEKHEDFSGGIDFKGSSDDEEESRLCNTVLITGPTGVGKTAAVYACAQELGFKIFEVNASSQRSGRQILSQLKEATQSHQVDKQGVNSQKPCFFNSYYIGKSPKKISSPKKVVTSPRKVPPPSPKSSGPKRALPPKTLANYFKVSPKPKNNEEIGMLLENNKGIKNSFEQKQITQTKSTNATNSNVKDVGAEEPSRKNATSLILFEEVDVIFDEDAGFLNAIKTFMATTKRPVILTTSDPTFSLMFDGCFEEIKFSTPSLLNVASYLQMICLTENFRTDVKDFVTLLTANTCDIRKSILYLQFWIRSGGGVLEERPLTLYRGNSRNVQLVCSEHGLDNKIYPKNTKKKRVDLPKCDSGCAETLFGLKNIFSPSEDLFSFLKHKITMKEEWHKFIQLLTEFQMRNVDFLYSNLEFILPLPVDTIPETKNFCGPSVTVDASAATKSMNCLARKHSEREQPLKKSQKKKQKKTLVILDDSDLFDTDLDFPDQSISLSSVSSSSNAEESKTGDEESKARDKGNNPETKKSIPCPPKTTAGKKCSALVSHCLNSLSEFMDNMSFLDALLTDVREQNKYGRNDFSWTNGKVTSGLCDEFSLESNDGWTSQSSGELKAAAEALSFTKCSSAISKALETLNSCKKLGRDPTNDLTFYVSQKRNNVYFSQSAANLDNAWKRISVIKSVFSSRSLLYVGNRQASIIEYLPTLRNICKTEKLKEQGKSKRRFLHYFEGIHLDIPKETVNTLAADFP
D(1A) dopamine receptor (Homo sapiens), sequence (P21728 whole entry, looked up): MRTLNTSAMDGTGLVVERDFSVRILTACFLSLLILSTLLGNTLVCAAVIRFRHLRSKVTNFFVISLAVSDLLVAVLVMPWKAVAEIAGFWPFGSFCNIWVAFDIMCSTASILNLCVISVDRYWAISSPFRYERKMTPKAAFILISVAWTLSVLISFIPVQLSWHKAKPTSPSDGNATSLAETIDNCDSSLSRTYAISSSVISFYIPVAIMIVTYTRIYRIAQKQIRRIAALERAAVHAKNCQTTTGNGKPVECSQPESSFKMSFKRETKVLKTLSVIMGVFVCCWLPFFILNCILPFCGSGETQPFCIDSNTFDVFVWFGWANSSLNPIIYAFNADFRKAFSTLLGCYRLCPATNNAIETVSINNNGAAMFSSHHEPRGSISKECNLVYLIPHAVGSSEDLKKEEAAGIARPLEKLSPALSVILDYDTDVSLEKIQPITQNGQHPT
Thyrotropin receptor (Homo sapiens), sequence (P16473 whole entry, looked up): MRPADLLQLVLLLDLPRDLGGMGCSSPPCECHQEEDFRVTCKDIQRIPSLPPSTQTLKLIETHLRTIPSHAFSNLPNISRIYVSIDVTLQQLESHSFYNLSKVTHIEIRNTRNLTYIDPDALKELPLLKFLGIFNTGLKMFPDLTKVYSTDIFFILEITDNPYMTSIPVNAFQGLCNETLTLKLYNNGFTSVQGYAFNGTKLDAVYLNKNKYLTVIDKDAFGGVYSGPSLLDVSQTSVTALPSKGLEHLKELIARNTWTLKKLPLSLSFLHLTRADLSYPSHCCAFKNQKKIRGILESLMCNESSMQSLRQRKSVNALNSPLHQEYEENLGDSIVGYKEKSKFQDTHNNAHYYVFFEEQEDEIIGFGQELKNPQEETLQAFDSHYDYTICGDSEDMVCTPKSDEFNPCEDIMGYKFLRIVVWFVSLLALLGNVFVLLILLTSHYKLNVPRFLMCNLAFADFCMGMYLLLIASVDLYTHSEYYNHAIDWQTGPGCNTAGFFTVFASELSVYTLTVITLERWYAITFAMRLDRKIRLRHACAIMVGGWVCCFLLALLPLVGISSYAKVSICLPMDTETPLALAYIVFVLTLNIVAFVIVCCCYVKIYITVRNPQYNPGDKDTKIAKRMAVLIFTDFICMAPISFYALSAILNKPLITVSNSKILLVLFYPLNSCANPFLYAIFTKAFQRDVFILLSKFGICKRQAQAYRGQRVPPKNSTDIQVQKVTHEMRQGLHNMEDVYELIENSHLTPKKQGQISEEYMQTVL
Thyrotropin-releasing hormone receptor (Homo sapiens), sequence (P34981 whole entry, looked up): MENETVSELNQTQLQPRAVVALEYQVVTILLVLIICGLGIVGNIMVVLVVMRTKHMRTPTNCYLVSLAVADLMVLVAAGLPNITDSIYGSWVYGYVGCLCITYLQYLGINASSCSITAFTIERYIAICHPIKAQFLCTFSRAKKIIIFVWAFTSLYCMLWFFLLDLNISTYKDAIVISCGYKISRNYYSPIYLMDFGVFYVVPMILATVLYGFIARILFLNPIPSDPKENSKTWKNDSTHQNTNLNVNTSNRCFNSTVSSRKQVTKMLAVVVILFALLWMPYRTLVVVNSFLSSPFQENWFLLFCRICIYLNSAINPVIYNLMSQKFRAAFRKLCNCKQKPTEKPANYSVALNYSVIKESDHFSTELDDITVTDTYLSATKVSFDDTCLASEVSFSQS
M-phase phosphoprotein 8 (Homo sapiens), sequence (Q99549 whole entry, looked up): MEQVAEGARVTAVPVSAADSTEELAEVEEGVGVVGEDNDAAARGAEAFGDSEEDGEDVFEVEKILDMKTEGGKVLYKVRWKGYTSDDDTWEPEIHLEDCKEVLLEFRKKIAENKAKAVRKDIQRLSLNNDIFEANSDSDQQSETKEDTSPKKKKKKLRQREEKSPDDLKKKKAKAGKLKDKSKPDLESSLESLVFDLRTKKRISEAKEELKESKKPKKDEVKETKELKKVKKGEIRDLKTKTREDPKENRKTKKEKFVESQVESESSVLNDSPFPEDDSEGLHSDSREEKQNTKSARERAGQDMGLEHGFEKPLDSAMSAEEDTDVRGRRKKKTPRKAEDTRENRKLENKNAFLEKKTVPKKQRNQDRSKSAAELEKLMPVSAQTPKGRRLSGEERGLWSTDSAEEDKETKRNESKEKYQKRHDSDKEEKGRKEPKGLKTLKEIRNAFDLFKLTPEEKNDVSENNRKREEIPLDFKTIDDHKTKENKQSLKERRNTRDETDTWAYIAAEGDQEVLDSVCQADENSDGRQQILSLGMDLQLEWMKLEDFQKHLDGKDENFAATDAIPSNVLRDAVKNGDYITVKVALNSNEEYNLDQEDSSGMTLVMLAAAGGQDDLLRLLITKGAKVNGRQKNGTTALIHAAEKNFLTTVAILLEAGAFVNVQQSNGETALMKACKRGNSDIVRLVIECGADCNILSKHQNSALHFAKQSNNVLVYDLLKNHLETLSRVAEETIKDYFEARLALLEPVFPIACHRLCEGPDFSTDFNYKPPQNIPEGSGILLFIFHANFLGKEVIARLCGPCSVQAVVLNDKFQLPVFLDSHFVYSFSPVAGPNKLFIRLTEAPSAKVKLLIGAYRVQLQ
Flap endonuclease 1 (Homo sapiens), sequence (P39748 whole entry, looked up): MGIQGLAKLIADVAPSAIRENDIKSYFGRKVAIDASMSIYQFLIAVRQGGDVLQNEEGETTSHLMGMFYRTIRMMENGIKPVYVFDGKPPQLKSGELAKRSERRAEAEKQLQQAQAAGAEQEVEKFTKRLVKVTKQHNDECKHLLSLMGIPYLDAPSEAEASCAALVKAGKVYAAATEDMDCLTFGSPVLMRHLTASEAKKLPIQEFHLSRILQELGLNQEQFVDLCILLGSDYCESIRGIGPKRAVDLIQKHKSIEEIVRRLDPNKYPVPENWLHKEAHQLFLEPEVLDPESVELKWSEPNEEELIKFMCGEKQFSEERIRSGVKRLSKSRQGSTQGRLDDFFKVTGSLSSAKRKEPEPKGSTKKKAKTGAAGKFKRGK
Chromobox protein homolog 1 (Homo sapiens), sequence (P83916 whole entry, looked up): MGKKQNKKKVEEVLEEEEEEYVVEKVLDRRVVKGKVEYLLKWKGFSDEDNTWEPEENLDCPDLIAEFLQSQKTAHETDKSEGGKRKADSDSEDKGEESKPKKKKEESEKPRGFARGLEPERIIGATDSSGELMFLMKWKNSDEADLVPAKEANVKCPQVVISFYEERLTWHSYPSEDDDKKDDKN

Compound | outcome [1] | Potency [2] | Potency [3] | outcome [4] | Potency [5] | Potency [6] | Potency [7] | outcome [8] | outcome [9] | outcome [10] | Potency [11] | Potency [12] | Potency [13] | Potency [14] | Potency [15] | activation [16] | Potency [17]
NCC(O)(CS(=O)(=O)O)c1ccc(Cl)cc1 (stereo not drawn) | inactive | inactive | inactive | inactive | inactive | inactive | inactive | inactive | inactive | inactive | inactive | inactive | inactive | inactive | inactive |  | 
COC1(C2=NCCN2)COc2ccccc2O1 (stereo not drawn) | inactive | inactive | inactive | inactive | inactive | inactive | inactive | inactive | inactive | inactive | inactive | inactive | inactive | inactive | inactive | 1.62% | 
COc1cc(CC(=O)O)ccc1O | inactive | inactive | inactive | inactive | inactive | inactive | inactive | inactive | inactive | inactive | inactive | inactive | inactive | inactive |  | 0.125% | 0.006 µM (active)
NCCCNCCCCNCCCN | inactive | inactive | inactive | inactive | inactive | inactive | inactive | inactive | inactive | inactive | inactive | inactive | inactive | inactive |  | 0.688% | inactive
Nc1ccc(N2C(=O)c3ccccc3C2=O)c(Cl)c1 | inactive | inactive | inactive | inactive | inactive | inactive | inactive | inactive | inactive | inactive | inactive | inactive | inactive | inactive | inactive | -4.94% | 
N=C(N)SCCN | inactive | inactive | inactive | inactive | inactive | inactive | inactive | inactive | inactive | inactive |  | inactive | inactive | inactive | inactive |  | inactive
O=c1ccn([C@@H]2O[C@H](COP(=O)(O)OP(=O)(O)O)[C@@H](O)[C@H]2O)c(=O)[nH]1 | inactive | inactive | inactive | inactive | inactive | inactive | inactive | inactive | inactive | inactive | inactive |  | inactive | inactive |  |  | inactive
Cc1ccc([N+](=O)[O-])cc1S(=O)(=O)N(C)C | inactive | inactive | inactive | inactive | inactive | inactive | inactive | inactive | inactive | inactive | inactive |  | inactive | inactive | inactive | 1.19% and 0.125% | inactive
CSC(N)=NCCC[C@H](N)C(=O)O | inactive | inactive | inactive | inactive | inactive | inactive | inactive | inactive | inactive | inactive | inactive | inactive | inactive | inactive | inactive | 0.75% | 
CN(C)CCC(c1ccc(Br)cc1)c1ccccn1 (stereo not drawn) | inactive | inactive | inactive | inactive | inactive | inactive | inactive | inactive | inactive |  | inactive | inactive | inactive | inactive | inactive |  | inactive
O=C(O)C1=CCCN(CCON=C(c2ccccc2)c2ccccc2)C1 | inactive | inactive | inactive | inactive | inactive | inactive | inactive | inactive | inactive | inactive | inactive | inactive | inactive | inactive |  | -3% | 
COc1ccc(NC(=O)c2ccc(-c3ccc(-c4noc(C)n4)cc3C)cc2)cc1N1CCN(C)CC1 | inactive | 4.65 µM (active) | 3.7 µM (active) | inactive | inactive | inactive | 15.8 µM (active) | inactive | inactive | inactive | inactive | inactive | 20 µM (active) | inactive |  |  | 
CCCCCCC/C=C\CCCCCCCCC(=O)O | inactive | inactive | inactive | inactive | inactive | inactive | inactive | inactive | inactive | inactive | inactive |  | inactive | inactive | inactive | 1.5% | inactive
Nc1ccc(-c2nc3ccc(-c4nc5ccc(N)cc5[nH]4)cc3[nH]2)cc1 | inactive | 0.262 µM (active) | 0.415 µM (active) | inactive | inactive | 21.2 µM (active) | 44.7 µM (active) and 26.7 µM (active) |  | inactive | inactive | inactive | inactive | inactive | inactive | inactive | 1% | 39.8 µM (active)
CC[N+](CC)(CC)CC(=O)Nc1c(C)cccc1C | inactive | inactive | inactive | inactive | inactive | inactive | inactive | inactive | inactive | inactive | inactive | inactive | inactive | inactive |  | 0.625% | inactive
COc1cccc(OC)c1OCCNCC1CSc2ccccc2O1 (stereo not drawn) | inactive | inactive | inactive | inactive | inactive | inactive | inactive | inactive | inactive | inactive | inactive | inactive | 1.26 µM (active) | inactive | inactive | -3.81% | 
